Target: T1, NL_v2_PPR14 (Artificial Sequence)
T1 chain: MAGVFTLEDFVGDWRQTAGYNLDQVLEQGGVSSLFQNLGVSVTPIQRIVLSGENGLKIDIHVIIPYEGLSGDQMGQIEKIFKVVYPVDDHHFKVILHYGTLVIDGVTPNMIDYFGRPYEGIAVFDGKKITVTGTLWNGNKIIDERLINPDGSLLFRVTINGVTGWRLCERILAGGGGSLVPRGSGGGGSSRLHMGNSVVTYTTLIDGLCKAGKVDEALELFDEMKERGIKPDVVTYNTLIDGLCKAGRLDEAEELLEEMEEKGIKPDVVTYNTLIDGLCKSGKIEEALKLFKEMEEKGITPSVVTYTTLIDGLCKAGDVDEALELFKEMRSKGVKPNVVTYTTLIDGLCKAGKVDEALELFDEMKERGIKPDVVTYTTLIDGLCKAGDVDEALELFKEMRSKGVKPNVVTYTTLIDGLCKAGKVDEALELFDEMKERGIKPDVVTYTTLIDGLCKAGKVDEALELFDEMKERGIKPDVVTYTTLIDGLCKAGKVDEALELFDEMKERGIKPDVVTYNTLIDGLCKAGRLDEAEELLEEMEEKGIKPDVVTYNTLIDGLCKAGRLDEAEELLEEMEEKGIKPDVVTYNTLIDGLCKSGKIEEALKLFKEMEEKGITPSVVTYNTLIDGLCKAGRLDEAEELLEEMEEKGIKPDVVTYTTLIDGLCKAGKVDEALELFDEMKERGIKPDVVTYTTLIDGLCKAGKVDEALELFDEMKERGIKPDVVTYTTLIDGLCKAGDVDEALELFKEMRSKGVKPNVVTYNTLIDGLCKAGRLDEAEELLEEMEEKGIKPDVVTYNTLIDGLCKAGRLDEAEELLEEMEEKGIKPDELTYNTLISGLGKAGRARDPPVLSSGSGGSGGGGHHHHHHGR
Assay: RPB-ELISA
Details: tags: N-terminal luciferase, C-terminal 6xHis; label: 5'-biotin; ssRNA
Procedure: RNA probes consisting of a designed 30-base sequence containing 18 bases of the target sequence and modified by biotinylation at the 5′ end (RNA_1, RNA_2, RNA_3, RNA_4, and RNA_5, SEQ ID NOS: 61 to 65) were synthesized (Grainer). To a streptavidin-coated plate (Thermo fisher), the 5′-end biotinylated RNA probes were added, reaction was allowed at room temperature for 30 minutes, and the plate was washed with a lysis buffer (20 mM Tris-HCl, pH 7.6, 150 mM NaCl, 5 mM MgCl₂, 0.5% NP-40, 1 mM DTT, 0.1% BSA). For background measurement, wells to which RNA was not added, but 100 μL of the lysis buffer, 1 μL of 100 mM DTT, and 1 μL of 40 unit/4 RNase inhibitor (Takara, 2313A) were added were also prepared. Then, 200 μL of a blocking buffer (20 mM Tris-HCl, pH 7.6, 150 mM NaCl, 5 mM MgCl₂, 0.5% NP-40, 1 mM DTT, 1% BSA) was added, and the plate surface was blocked at room temperature for 30 minutes. Then, 100 μL of E. coli lysate containing luciferase-fused PPR protein having a luminescence level of 1.5×10⁸ LU/μL was added to each well, and the binding reaction was allowed at room temperature for 30 minutes. The well was washed 5 times with 200 μL of a washing buffer (20 mM Tris-HCl, pH 7.6, 150 mM NaCl, 5 mM MgCl₂, 0.5% NP-40, 1 mM DTT). […] The background (luminescence signal value obtained with adding the PPR protein and without adding RNA) was subtracted from the luminescences of the samples to which a solution containing each RNA and PPR protein was added, and the obtained values were used as the binding powers between the PPR protein and RNA.
By using the v2 motif, PPR proteins for 23 kinds of target sequences (T_1 to T_3, and T_5 to T_24, SEQ ID NOS: […]) were prepared (NL_v2_PPR1 to 3, and NL_v2_PPR5 to 24, SEQ ID NOS: 56 to 58 and 70 to 88), and RPB-ELISA was used to analyze bindings of all the combinations. The experimental method was the same as that used in Example 3.

| Sequence | binding signal [log2 luminescence] |
| --- | --- |
| GGUUAGAGAUACAGUGUG | 22 |
